PERK inh = inhibitors of human PERK kinase; Q9NZJ5; CHO PERK-DD fusion, SEAP luminescence translation reporter; inhibition, % at 5.6 µM; 220,000 tested, 0.17% active; AID 1416;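 active = inhibition above the mean inhibition of all tested compounds plus 3 SD, set separately per screening campaign, cut at about 2.9% in these data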;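 note: PERK kinase domain activated by AP20187 dimerizer at 100 nM; 0% = DMSO with dimerizer and 100% = rapamycin at 8.4 µM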
m-calpain inh = blocks pig calpain II enzyme activity; purified calpain II, fluorogenic peptide substrate, 30 min; inhibition, % at 16 µM; 220,000 tested, 0.37% active; AID 1236;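 active = inhibition above about 50%, limit read from the data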
S1P3 antagonist = blocks the human S1P3 receptor; CHO S1P3 NFAT-BLA reporter, FRET fluorescence, antagonist mode; inhibition, % at 4.98 µM; 170,000 tested, 0.27% active; AID 485;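 active = inhibition above the plate cutoff, the mean inhibition of test wells on that plate plus 3 SD, cut at about 28% in these data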;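 note: cells challenged with S1P at its EC80 of 0.8 µM; blue over green emission ratio from cleaved BLA substrate after 4 h stimulation; 0% = S1P-stimulated wells and 100% = unstimulated DMSO-only wells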
S1P4 antag = antagonists of human S1P4 receptor; inhibition, % at 4.98 µM; O95977; S1P4-expressing cells, antagonist mode, reporter read-out; 220,000 tested, 0.26% active; in the data active = inhibition above about 29%;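 note: 0% = wells stimulated with agonist and 100% = vehicle wells without agonist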
S1P4 ag = human S1P4 receptor agonism; O95977; S1P4-expressing cell line, agonist reporter assay; activation, % at 4.98 µM; 220,000 tested, 0.35% active; AID 1509; in the data active = activation above about 11%;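 note: 0% = DMSO vehicle and 100% = reference agonist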
Numbers without * were called inactive; x = not tested or not shown; ! = not active in a repeat. An excerpt weighted towards active compounds, which were near 1.3% of everything screened.

SMILES	PERK inh	m-calpain inh	S1P3 antagonist	S1P4 antag	S1P4 ag
N#Cc1cccnc1Oc1ccccc1	0.1	1.7	-4.1	8.6	-2.1
O=C(C1CC1)N1CCc2cc(Br)cc(S(=O)(=O)NC3CCCCC3)c21	-0.7	53.4*	x	-15.2	-0.6
CC(C)C(NC(=O)C1CCCCC1)C(=O)NCCc1ccccc1 (stereo not drawn)	0.3	-8.0	-34.3	-1.1	0.7
COCCNC(=O)NC(=O)CN1CCCc2ccccc21	0.2	64.8*	7.6	-5.4	1.6
c1ccc(-c2ccc(C(c3ccccc3)n3ccnc3)cc2)cc1 (stereo not drawn)	-0.6	52.9*	6.7	-10.8	-0.1
CSc1nc(SCC(=O)O)c2sc3nc(-c4ccccc4)c4c(c3c2n1)CCC4	0.5	89.8*	-0.8	-7.9	-0.5
CCCS(=O)(=O)N1CCN(C(=O)c2cc(OC)cc(OC)c2)CC1	0.6	21.9	94.6*	5.4	-1.3
Cn1cc([N+](=O)[O-])c(C(=O)Nc2ccc(-c3nc4ccccc4o3)cc2)n1	0.7	-15.0	-2.6	12.9	1.0
Cc1cccc(C)c1-n1cccc1/C=C1\SC(=S)N(c2cccc(C(=O)O)c2)C1=O	0.1	110.5*	-6.2	-3.4	0.8
Cc1cccc(OCC(=O)N/N=C/c2sc(=O)n(Cc3cccc(C(=O)O)c3)c2Cl)c1	2.4	21.4	-3.1	-15.2	1.2
NC(=O)c1ccc(-n2nnnc2SCC(=O)Nc2ccccc2-c2ccccc2)cc1	0.9	64.6*	x	0.4	-0.3
O=C(CSc1n[nH]c(-c2ccncc2)n1)c1ccccc1	0.1	19.8	71.8*	-16.3	0.3
COc1cccc(C2=CC(c3ccccc3)n3nnnc3N2)c1 (stereo not drawn)	0.1	62.6*	x	-6.8	0.5
CCCN1C(=O)S/C(=C\c2ccc(N3CCOCC3)o2)C1=O	1.1	26.6	-7.7	9.7	-1.6
C/C(N)=C(/C#N)C(=O)COC(=O)CC12CC3CC(CC(C3)C1)C2	0.1	65.4*	x	6.2	-0.9
Cc1cccc(CN2C[C@]34CC[C@@H](C[C@@H]3S2(=O)=O)O4)c1	x	-5.5	x	x	x
CCCc1cc2c(=O)c(-c3nc4ccccc4s3)c(COCC(=O)O)oc2cc1O	0.1	-96.2	-12.9	3.0	-0.5
Cn1c(=O)c2c(ncn2Cc2nnc(N)s2)n(C)c1=O	0.2	1.1	-4.5	-15.4	-1.1
CCS(=O)(=O)N1CCN(C(=O)c2cc(OC)cc(OC)c2)CC1	0.6	-11.7	0.0	-20.8	-1.9
Cc1ccc(NC(=O)COC(=O)c2ccc([N+](=O)[O-])o2)cc1S(=O)(=O)N1CCCCC1	1.8	-36.8	-11.4	-4.8	0.2
Cc1ccc(-c2nc(N)sc2C)cc1	0.0	14.3	-28.6	-14.8	1.3
CCC(C(=O)OCC(=O)Nc1ccc(SC(F)F)cc1)c1ccccc1 (stereo not drawn)	-0.1	50.9*	-23.7	19.4	0.3
O=C1C2CCCCC2C(=O)N1c1ccc(NC2CCN(Cc3ccccc3)CC2)c([N+](=O)[O-])c1 (stereo not drawn)	-0.2	83.9*	-12.6	-11.4	0.2
Cc1cc(=O)oc2cc3c(cc12)OCCO3	0.6	-255.7	-11.9	-13.0	-0.3
COc1cc(-c2ccc(Nc3ccccc3C(=O)O)c(OC)c2)ccc1Nc1ccccc1C(=O)O	0.5	55.4*	2.2	-14.4	1.0
SMILES	PERK inh	m-calpain inh	S1P3 antagonist	S1P4 antag	S1P4 ag
O=C(O/N=C\c1ccc(N2CCCCC2)c([N+](=O)[O-])c1)c1ccc(Cl)cc1Cl	3.0*	23.4	x	10.8	-0.2
N#Cc1nc(COc2ccccc2)oc1N1CCN(c2cccc(Cl)c2)CC1	1.1	55.9*	10.9	-5.1	-1.0
C/C(CCC12CC3CC(CC(C3)C1)C2)=N\NC(N)=S	1.2	-2.6	x	15.6	-2.4
O=C(Nc1ccccc1)C1=C(c2ccccc2)S(=O)(=O)CCS1(=O)=O	0.2	-25.2	-3.3	32.3*	1.9
Cc1cc(C)[n+](C)n1CC(O)Cn1c2ccccc2c2ccccc21 (stereo not drawn)	-0.7	9.0	-18.2	0.3	-1.4
CCOC(=O)c1c(C)n(C)c2ccc(OC(=O)c3ccco3)cc12	0.6	-4.4	x	-4.1	-0.7
O=C(CSc1nnnn1C1CC2CCC1C2)Nc1ccnc2ccccc12 (stereo not drawn)	-1.8	32.2	64.2*	-22.0	0.1
CCCc1cc(=O)[nH]c(Nc2ccc(OC)c(Cl)c2)n1	0.0	14.6	92.2*	-33.5	-1.1
N#Cc1ccsc1NC(=O)c1ccc(Cl)c([N+](=O)[O-])c1	4.3*	23.2	3.2	-3.1	-1.1
CCOC(=O)c1c(C)nc2ccccn12	0.4	-7.5	70.5*	-14.1	-1.0
COc1cc(C(C#N)N2CCOCC2)ccc1O (stereo not drawn)	3.5*	23.0	-38.5	7.9	-1.0
CCc1ccccc1NC1c2ccccc2C(=O)N1Cc1ccco1 (stereo not drawn)	-0.2	2.7	74.6*	-26.5	0.4
CN=Cc1nc(-c2ccccc2)oc1O	1.4	23.3	x	-14.8	0.8
CCOC(=O)c1sc2nc(NC(=O)c3cccs3)sc2c1C	x	x	69.7*	x	x
C=CCCCCCCCCc1nc(SCC(=O)O)n[nH]1	3.0*	-17.7	-6.8	5.2	0.3
O=C(c1sc2cc([N+](=O)[O-])ccc2c1Cl)N1CCCCC1	-0.8	25.1	1.7	-9.2	0.0
Cc1ccccc1NC(=O)CCn1c(=O)oc2ccccc21	-0.1	-17.9	-43.1	-4.7	1.4
Cc1cc2c(C)ccc(C)c2nc1SCC(=O)c1cccs1	-0.4	51.0*	x	-8.7	0.7
CN(C)CCCNc1cc(C(C)(C)C)nc2c(-c3ccccc3)cnn12	0.0	-9.9	3.3	24.0	-1.4
Cc1ccc(NS(=O)(=O)c2cc3c4c(cccc4c2)C(=O)NC3=O)cc1C	-1.4	14.6	-15.5	-15.6	1.8
NC(=O)CC(NC(=O)Cc1ccc(Br)cc1)c1ccc(N2CCN(c3ccc(F)cc3)CC2)c([N+](=O)[O-])c1 (stereo not drawn)	x	-28.4	x	x	x
O=C(OCn1ncc(Cl)c(Cl)c1=O)c1ccc(F)cc1	0.5	20.3	x	-18.0	-5.1
CCC(C)C(NC(N)=O)C(=O)Nc1ccc(OCc2ccccc2)cc1 (stereo not drawn)	0.0	-9.4	-4.1	1.0	2.6
CCCCSc1nnc(-c2c[nH]c3ccccc23)n1C	1.3	10.0	101.4*	3.4	0.9
Nn1cc(-c2ccccc2)nc1SCC(=O)NCCc1ccccc1	1.0	-15.7	-0.2	22.2	-1.6
COc1cccc2c(Cl)c(CCCl)c(C)nc12	-0.4	-4.1	-7.6	-18.0	0.0
CCOC(=O)N1CCN(CC(=O)Nc2sccc2C#N)CC1	0.0	82.4*	-8.2	-5.2	-0.3
CC(C)Cn1c(-c2csc(C(C)C)c2)n[nH]c1=S	0.7	54.1*	0.0	3.7	-0.4
COC(=O)c1ccc(-n2nnnc2SCC(=O)Nc2ccccc2C(=O)OC)cc1	0.6	-8.9	x	-16.2	2.0
CCOC(=O)c1cc2c(=O)n3ccccc3nc2n(CC2CCCO2)c1=NC(C)=O (stereo not drawn)	0.1	x	x	-22.8	17.9*
